Screening results as filed in PubChem BioAssay.
HT1080NT lethal: kills 2HG-producing HT-1080-NT fibrosarcoma cells; 1.6% of 360,000 active; Potency, µM (titrated, usually from 46.1 µM), most hits filed as cytotoxic; AID 686970; HT-1080-NT fibrosarcoma viability, CellTiter-Glo ATP luminescence, 48 h;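 note: NT is the 2HG producing partner of a matched IDH1 knockdown line; nearly all actives have a fitted effect of over 55% in size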
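Toxicity toward the 2HG-producing NT line was scored as %Activity, normalised to DMSO and no-cell wells, from CellTiter-Glo luminescence after 48 hours' treatment.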
HT1080 IDH1KD tx: kills HT-1080 cells with IDH1 knockdown; Potency, µM (doses to about 46.1 µM), most hits filed as cytotoxic; 2% of 360,000 active; HT-1080 IDH1 knockdown viability, ATP luminescence, 48 h
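Luminescent ATP read-out (CellTiter-Glo, 10 min at room temperature) after 48 h compound exposure at 37 °C gave viability of IDH1-knockdown HT-1080 cells. Activity was normalised to DMSO and cell-free wells, then fitted as concentration-response curves.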
uPA generation: inhibitors of cell surface uPA generation; cell surface uPA generation assay, qHTS; Potency, µM (highest dose often 38.3 µM), usual class: inhibitors; 0.31% of 330,000 active; AID 540303; active = well fitted inhibition curve with a large enough effect; inconclusive = small, poorly fitted or top-dose-only effect; inactive = no such curve, though single readings can be large or run the other way; tested in mouse RAW 264.7 cells; note: nearly all actives have a fitted effect of over 55% in size
IL-1B inflam inh: inhibitors of inflammasome signaling (IL-1 beta secretion) | THP-1 LPS/ATP IL-1B secretion, AlphaLISA, 16 h; active compounds read low | activity change, % at 57.5 µM | 4.7% of 360,000 active; in the data active = activity change below about -50%; inconclusive = mostly about -30% to -49%
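Secreted IL-1B measured by AlphaLISA bead assay after 16 h compound exposure of THP-1 cells; compounds (final up to 57.5 uM) added 1 h before LPS (250 ng/mL) and ATP (1.25 mM) stimulation; lower signal means less secretion.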
TDP1 cell CPT: DT40-hTDP1 cell growth loss with CPT; chicken DT40 Tdp1-/-;hTDP1 cells + 20 nM CPT, ATP luminescence, 48 h; Potency, µM (top dose mostly 46.2 µM), most hits filed as inhibitors; 12% of 420,000 active; note: nearly all actives have a fitted effect of over 55% in size
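Chicken DT40 Tdp1-/- cells stably complemented with human TDP1 were seeded at 400 cells/well in medium containing 20 nM camptothecin, exposed to pin-transferred compounds, and grown at 37 °C for at least 48 hr. Viability was read as ATP luminescence.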
TDP1 cell noCPT: qHTS for Inhibitors of human tyrosyl-DNA phosphodiesterase 1 (TDP1): qHTS in cells in absence of CPT. DT40 Tdp1-/- hTDP1 cells, no CPT, ATP luminescence, 48 h. Potency, µM (series often up to 46.2 µM), usual class: inhibitors. 15% of 420,000 active; note: nearly all actives have a fitted effect of over 55% in size
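Stably hTDP1-transfected Tdp1-null chicken DT40 cells were treated with library compounds minus camptothecin and grown for at least 48 hr at 37 °C, after which cellular ATP was quantified by luminescence.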
Hits are given with their value; n = inactive; u = inconclusive; x = no result shown; [ ] = remark or other dose. Most compounds without a hit are left out; they make up all but 19% or so of the library. Unless noted, calls come from the whole dose curve; as a rule, active = well fitted curve in the direction sought with a large enough effect; inconclusive = small, poorly fitted or top-dose-only effect, or another doubt; inactive = no such curve, though single readings can be large; an effect the other way counts as inactive or inconclusive.

SMILES | HT1080NT lethal | HT1080 IDH1KD tx | uPA generation | IL-1B inflam inh | TDP1 cell CPT | TDP1 cell noCPT
CN(Cc1ccccc1)S(=O)(=O)c1ccc(C(=O)Nc2nnc(C3CC3)o2)cc1 | n | u | n | n | 15µM | 21µM
C(=NNc1ccc2ccccc2n1)c1ccccn1 | 18µM | 7.3µM | x | n | 1.6µM | 1µM
CCCCC(=O)N1CC(=O)Nc2ccc(F)cc2C1c1ccccc1 (stereo not given) | n | n | n | n | n | n
O=C(Nc1cccc(O)c1)c1cc(-c2ccco2)on1 | n | n | n | n | u | 14.6µM
COc1ccc(NC(=O)c2cc(C3CCCCN3C(=O)c3cccs3)on2)c(C)c1 (stereo not given) | n | n | x | n | 21µM | 21µM
CSc1ncc(C(=O)Nc2c(C)cccc2C)c(-c2ccccc2)n1 | x | x | x | x | n | n
CN(C)c1ccc(/C=N/NC(=O)c2ccc3c(c2)OCO3)cc1 | n | n | n | n | n | n
CCOc1ccccc1NC(=O)c1c(NC(=O)c2cccc(C)c2)sc2c1CCC2 | x | x | x | x | u | n
COc1ccc(OC)c(NC(=O)Cc2nn(C)c(=O)c3ccccc23)c1 | n | n | n | n | 16µM | 16µM
COc1ccc2cc3cc(C(=O)NCCc4ccc(OC)c(OC)c4)oc3nc2c1 | n | n | n | u | 12µM | 18µM
Cc1ccc(CNC(=O)Cc2c(C)c3c(cc(C)c4c(C)coc43)oc2=O)cc1 | x | x | x | x | n | n
COc1cccc(-n2c(SCC(=O)N3CCc4ccccc43)nc3c([nH]c4ccccc43)c2=O)c1 | x | x | x | x | 7.3µM | 10µM
Nc1cc(N)nc(SCC(=O)NCCC2=CCCCC2)n1 | n | n | n | n | n | n
O=C(Nc1cc(C(F)(F)F)cc(C(F)(F)F)c1)[C@H]1O[C@@H](n2ccc(=O)[nH]c2=O)[C@H](O)[C@@H]1O | n | n | x | n | n | n
CCCCN1C(Nc2ccccc2)=NC[C@@H]1CC(C)C | n | n | n | n | u | u
CCCCN1C(=O)C(O)(c2c(C)[nH]c3ccccc23)c2cc(Br)ccc21 (stereo not given) | x | x | x | x | 5.8µM | 4.1µM
CCCCC(=O)Oc1ccc2oc(-c3ccc(OC)cc3)cc(=O)c2c1 | x | x | x | x | n | n
CCCCCCCOC(=O)C[N+](C)(C)CCOC1CC2CCC1(C)C2(C)C (stereo not given) | 8.2µM | 18µM | n | -100 | 1.5µM | 1.6µM
CCOC(=O)c1nc(Nc2cc(C)cc(C)c2)c2ccccc2n1 | n | n | n | n | 18.4µM | 20.6µM
Cc1nc(-c2ccc(F)cc2)sc1CCNC(=O)c1ccc(C(C)(C)C)cc1 | x | x | x | x | 15µM | 16µM
CCOC(=O)c1c(-c2ccc(Br)cc2)csc1NC(=O)c1ccc(C(C)(C)C)cc1 | x | x | x | x | n | n
O=C(Nc1cc(SCCO)cc([N+](=O)[O-])c1)c1ccc(Br)o1 | n | n | n | n | u | 21µM
O=C(NCCc1ccccc1)c1cccs1 | n | n | n | n | n | n
COc1ccc(NC(=S)N(CCCN2CCOCC2)Cc2ccccn2)cc1 | n | n | n | n | n | n
Cc1cc(C)c(S(=O)(=O)NCC(=O)NCc2cc(=O)n(C)c(=O)n2C)c(C)c1 | n | n | n | n | n | n
Cc1cc(C)c2c(N)c(C(=O)N3CCc4ccccc4C3)sc2n1 | n | n | n | n | u | 29µM
O=C(COc1ncnc2ccccc12)Nc1cc([N+](=O)[O-])ccc1F | n | n | n | n | n | n
COc1ccc(NC(=O)C2CCN(S(=O)(=O)c3ccc(OC)c(OC)c3)CC2)cc1 | n | n[9.24 µM] | n | n | n | n
